SMILES strings stand for the structures. In all, about 360,000 compounds went through this assay and about 17,000 (4.7%) were called active. Another 5% or so got no clear call; they are omitted. The list comes from a sample in which actives are over-represented; it also holds similar structures and randomly drawn compounds. Values without a mark were called inactive. Cut-off read from the data, not from the text of the source: active = activity change below about -50%; inconclusive = mostly about -30% to -49%; inactive = weaker than that.
% is set by controls: 0 for no effect and ±100 for the full control effect.

The experiment in a line: qHTS for Inhibitors of Inflammasome Signaling: IL-1-beta AlphaLISA Primary Screen. The note with it: THP-1 LPS/ATP IL-1B secretion, 16 h; at 57.5 µM, active compounds read low. In outline:
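THP-1 cells pretreated 1 hr with compounds (up to 57.5 uM final), then stimulated with LPS (250 ng/mL final) plus ATP (1.25 mM final); secreted IL-1B measured by AlphaLISA after 16 hr, decreased signal indicating inhibition.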
For orientation: Quantitative high-throughput screening tests each substance at several concentrations.
With `OCCCNc1nccc(-c2cc(Nc3cccc(Cl)c3)ncn2)n1`, the activity change is -1.28%.

`CCc1nc2c(OCCOc3ccccc3)cccn2c1N(C)C(=O)c1cccs1`: the activity change was -18.6%.

For `CCOc1cc(/C=N/NC(=O)c2ccncc2)cc(Br)c1O`, the activity change was -14.1%.

`O=C(NN=Cc1ccc(N2CCOCC2)cc1)c1cc2ccccc2cc1O`: the activity change was -24%.

Take `CSc1ccc(CN2C(=O)NC3(CCCCCC3)C2=O)cc1`: the activity change was -60.4% (active).

On to `CC(=O)N1CCN(CC(=O)Nc2ccc(SC(F)F)cc2)CC1`, for which the activity change is 8.74%.

Turning to `COc1cccc(-c2sc3ccc(OC)cc3c2-c2ccc(OCCN3CCCCC3)cc2)c1`, the activity change is -3.91%.

Turning to `CCN(CC)C(=O)C1=C(C)N(Cc2ccc(OC)cc2)C(=O)C(CC(=O)NCc2ccco2)C1` (stereo not drawn), the activity change is -25.2%.

Consider `Cc1ccc(S(=O)(=O)N2CCN(C(=O)c3cccs3)CC2)cc1`, for which the activity change was 0%.

For the compound `CCOC1=C2CN(S(=O)(=O)c3ccc(C)cc3)[C@H](c3cccs3)C[C@H]2[C@H]2C(=O)N(c3ccccc3)C(=O)[C@H]2C1`, the activity change was 91.6%.

On to `Cn1c(N)cc(=O)n(C)c1=S`, for which the activity change is 19%.

As for `COC(=O)c1ccc(Oc2nc(Nc3ccc(F)cc3)nc(N3CCCC3)n2)cc1`, the activity change was -60.2% (active).

For `CC1(C(=O)NS(=O)(=O)c2cccc(F)c2)CCN1C(=O)Cc1ccc(Cl)cc1Cl` (stereo not drawn), the activity change is -15.9%.

On to `CN(Cc1nc2ccccc2c(=O)[nH]1)Cc1cc(=O)oc2ccc3ccccc3c12`, for which the activity change was 0.506%.

Consider `CCCCN(Cc1ccccc1)C(=O)C1CCN(Cc2sccc2C)CC1`, for which the activity change was -20.5%.

Turning to `Cc1ccccc1NC(=O)Cc1nc(COC(=O)C(C)(C)Oc2ccc(Cl)cc2)cs1`, the activity change is 17%.

As for `COc1ccc(C(=O)CCC(=O)Nc2ccc(Cl)cc2)cc1`, the activity change was 4.81%.

As for `COc1ccccc1NC1=NC(c2ccc(Cl)cc2)N=C(N)N1` (stereo not drawn), the activity change was -13.3%.

`O=C(CCCCCn1c(=S)[nH]c2ccsc2c1=O)NC1CCCCC1`: the activity change was 7.06%.

In the case of `COc1ccc(/C=C/C(=O)OCC(=O)N2CCN(S(=O)(=O)c3ccc(C)cc3C)CC2)cc1OC`, the activity change is 1.01%.

Turning to `CC(=O)Nc1ccc2c3c(ccc([N+](=O)[O-])c13)CC2`, the activity change is 18.1%.

`Cc1ccc(C2Nc3ccccc3C(=O)N2CCN2CCNC2=O)cc1` (stereo not drawn): the activity change is 10.9%.

Regarding `O=C(c1ccc(N2CCOCC2)c([N+](=O)[O-])c1)N1CCN(S(=O)(=O)c2cccs2)CC1`, the activity change is -0.922%.

`CC(C)CCC(=O)Nc1cc(S(=O)(=O)N2CCOCC2)ccc1N1CCCC1`: the activity change is -21.6%.

With `Cc1ccc(CN(C)C[C@@H]2OCc3cnnn3CCCC(=O)N([C@@H](C)CO)C[C@H]2C)cc1`, the activity change was 13.2%.

For `O=[N+]([O-])c1ccc2[nH]c3c(c2c1)CCCC3O` (stereo not drawn), the activity change was -14.8%.

In the case of `COCCNc1cc(-c2ccccc2)nc2cc(-c3cccc(F)c3)nn12`, the activity change is -67.2% (active).

For the compound `CC(C)Cn1cc(-c2cncc3nccn23)cn1`, the activity change is -7.82%.

Take `COc1cccc2oc(CCc3ccccc3)cc(=O)c12`: the activity change is -5.15%.

`COc1ccc(Oc2cn[nH]c2-c2ccc(OC)cc2O)cc1`: the activity change is -82.8% (active).

Regarding `CCOCCCNC(=S)Nc1ccc2nc(N3CCN(CC)CC3)cc(C)c2c1`, the activity change is 46.7%.

For `CC(C)[C@@H](C(=O)OCC(=O)c1ccc2c(c1)NC(=O)CO2)N1C(=O)c2ccccc2C1=O`, the activity change was 25.8%.

As for `COc1ccc(OC)c(/C=C/C(=O)c2ccc3c(c2)OCO3)c1`, the activity change is -97.2% (active).

Take `O=C(c1ccc(CSc2ccccc2)cc1)N1CCCCCC1`: the activity change was -19.7%.

For `CCOC(=O)[C@]12CCC=C1N(Cc1ccco1)C(=O)[C@H](CC(=O)N1CCSCC1)C2`, the activity change is -5.81%.

Regarding `Cc1cc(Br)ccc1NC(=O)c1sc2ncn(CC(=O)N3CCN(c4ccccn4)CC3)c(=O)c2c1C`, the activity change was 28.3%.

For the compound `CN1C(=O)c2ccc(C(=O)Nc3ccc(Br)cn3)cc2C1=O`, the activity change was -0.113%.

Consider `Cc1cccc(-c2cnc(C(O)c3cc(C)cc(C)c3)[nH]2)c1` (stereo not drawn), for which the activity change was -1.76%.

Turning to `COc1cccc(C=CC(=O)C=CC=Cc2ccccc2)c1`, the activity change was -59.4% (active).

Consider `O=C(CSc1nc(C2CC2)nc2ccccc12)Nc1ccc2c(c1)OCCO2`, for which the activity change was -71.5% (active).

For the compound `Cc1nnc(NC(=O)CSc2nc(C3CCCCC3)nc3ccccc23)s1`, the activity change was -0.35%.

As to `O=C(CSc1nc(C2CC2)nc2ccccc12)Nc1cccc(O)c1`, the activity change is 2.55%.

On to `C=CCSc1nnc(NC(=O)c2ccc(NC(C)=O)cc2)s1`, for which the activity change was 1.35%.

`Oc1cccc(CCc2ccccn2)c1`: the activity change is -8.08%.

For `CC(NC(=O)c1ccccc1)C(=O)OCC(=O)Nc1cccc(S(=O)(=O)N2CCCC2)c1` (stereo not drawn), the activity change is -0.602%.

Turning to `O=C(Nc1ccncc1)c1ccc([N+](=O)[O-])cc1Cl`, the activity change was -15%.

As to `O=C(CN1CCN(c2ncc(C(F)(F)F)cc2Cl)CC1)Nc1ccc2c(c1)OCO2`, the activity change was -50.6% (active).

On to `CC(=O)c1cccc(-c2ccc(CN3C(CC(C)C)C(=O)N(Cc4cn(CC5CCCCC5)nn4)CCS3(=O)=O)cc2)c1` (stereo not drawn), for which the activity change was -9.9%.

On to `CCOC1=C2[C@@H](CN(S(=O)(=O)c3ccc(C)cc3)[C@H]2c2ccccc2F)[C@H]2C(=O)N(Cc3ccccc3)C(=O)[C@H]2C1`, for which the activity change was 0.677%.

With `COc1ccc(Cn2c(-c3ccc(Cl)cc3)c[n+]3ccccc23)cc1`, the activity change was -79.9% (active).

As to `COc1cccc(NC(=O)CN(C)C(=O)CSC(=S)N2CCCC2)c1`, the activity change is 6.49%.

Turning to `COC(=O)c1sccc1NC(=O)COc1ccc(Cl)cc1`, the activity change is -5.02%.

On to `Cc1ccc(OCC(=O)NC(C)c2ccccc2)cc1C` (stereo not drawn), for which the activity change is 9.86%.

`CN(CC(=O)NC1CCN(Cc2ccccc2)CC1)S(=O)(=O)c1ccc(Cl)s1`: the activity change is -53.7% (active).

Take `CCOc1cc(C=NNC(=O)CCCC(=O)NN=Cc2ccc(O)c(OCC)c2)ccc1O`: the activity change is 0%.

Consider `O=C(Nc1nnc(CCOCCOCCc2nnc(NC(=O)c3ccco3)s2)s1)c1ccco1`, for which the activity change was -5.99%.

For `Cc1csc(NC(=O)C2CCN(S(=O)(=O)c3ccccc3)CC2)n1`, the activity change was -7.33%.

As to `CCn1c(=N)n(CC(=O)c2cccc(OC)c2)c2ccccc21`, the activity change was -63% (active).

As to `N#Cc1ccc(OCC(=O)Nc2nc(-c3ccccn3)cs2)cc1`, the activity change was 69.5%.

On to `CCN(CCn1cccn1)Cc1nc(-c2ccc(C(=O)OC)cc2)no1`, for which the activity change was 81.6%.

With `COc1cccc(NC(=O)CSc2nccn(-c3ccc4c(c3)OCCO4)c2=O)c1`, the activity change is -15.5%.

With `O=C(NCc1ccccc1)C1=C[C@@H](C2CCCCC2)C[C@@H](OCc2ccc(CO)cc2)O1`, the activity change was -17.5%.

Regarding `COc1ccccc1CCNS(=O)(=O)c1cn(C)nc1C`, the activity change was -3.36%.

Take `O=C(CSc1nnc(N2CCOCC2)n1-c1cccc(F)c1)N1CCN(c2ccccn2)CC1`: the activity change is 2.69%.

Consider `CCCS(=O)(=O)N1CCC(CCOc2ccccc2)(C(=O)OCC)CC1`, for which the activity change was 30.8%.

Turning to `COc1cc([C@H](Cc2ccccc2)NC(C)=O)oc(=O)c1`, the activity change was 22.9%.

For `COc1cc(OC)nc(S(C)(=O)=O)n1`, the activity change was -95.5% (active).

For `CC(C)(CCl)C(=O)Nc1ccc(Sc2ccc(F)cc2)cc1`, the activity change was -12.9%.

As to `c1ccc(-c2c[nH]c(-c3ccccc3)c2)cc1`, the activity change is 14%.

Consider `Cc1nn(C)c(Cl)c1CN1CCC(n2nccc2NC(=O)C2CCCC2)CC1`, for which the activity change was 22.9%.

As to `O=C(CSc1ncn[nH]1)Nc1ccc(Br)cc1Br`, the activity change is -53.6% (active).

For `Cc1ccc(OCc2nc(C#N)c(N3CCCC3)o2)cc1`, the activity change is -58.3% (active).

`C[C@H](O)[C@@H]1C(=O)N2CCc3ccc(N4CCOCC4)cc3[C@@H]2C[C@@H]1N(C)C(=O)C(C)(C)C`: the activity change was 0%.

Take `COc1c(C)cc(C(O)c2ncc(-c3cccc(C(F)(F)F)c3)[nH]2)cc1C` (stereo not drawn): the activity change is -19.6%.

Regarding `OC(COc1ccc2c(c1)CCC2)CN1CCN(c2cccc(Cl)c2)CC1` (stereo not drawn), the activity change is -64.8% (active).

With `COc1cccc2cc(-c3cc(=O)oc4cc(C)c(O)cc34)oc12`, the activity change is 0.212%.

Regarding `S=C(Nc1cccc(Cl)c1)Nc1ccc2c(c1)OCCO2`, the activity change is -23.6%.

For `COC(=O)C(Cc1c[nH]c2ccccc12)NC(=O)CCNC(=O)c1ccco1` (stereo not drawn), the activity change was 19.3%.

For `O=C(CN1C(=O)/C(=C\c2ccccc2F)SC1=S)Nc1nc2ccccc2s1`, the activity change is -3.88%.

Turning to `O=C(Nc1ccc(Cl)cc1)N1CCc2[nH]c3ccccc3c2C1`, the activity change is -18.5%.

As to `CCCCCCCCN1C(=O)[C@H](CC(=O)NCC23CC4CC(CC(C4)C2)C3)C[C@@]2(C(=O)OC)CCCCC=C12`, the activity change was -29.6%.

For the compound `O=C(Nc1ccc(Cl)cn1)c1ccc2c(c1)OCCO2`, the activity change is 2.51%.

Turning to `COc1cc(NC(=O)CSc2ccc(-c3cccnc3)nn2)cc(OC)c1`, the activity change was -13.8%.

As to `COc1ccc(-n2c(-c3ccc(Cl)cc3)n[nH]c2=S)c(OC)c1`, the activity change is -15.4%.

For the compound `Cc1c(NC(=O)CSc2nnnn2-c2ccc(C(=O)O)cc2)c(=O)n(-c2ccccc2)n1C`, the activity change was 22.1%.

Turning to `Cc1cccc(NS(=O)(=O)c2ccc(C)c(C(=O)NCC(c3ccccc3)N(C)C)c2)c1` (stereo not drawn), the activity change is -29.1%.

Consider `CCn1ccnc1CN(C)C(=O)c1cc(COc2ccc(Cl)cc2OC)on1`, for which the activity change was -11%.

For the compound `S=C(NCCCc1ccccc1)Nc1ccc(Br)cc1`, the activity change was -85.8% (active).

For the origin of these results see PubChem BioAssay AID743279 (National Center for Advancing Translational Sciences (NCATS), 2014).
